Our source for the growth values is PubChem BioAssay (NCI).

This is part of a sample that, as a whole, favours compounds with a hit. Of some 83,000 tested, about 20% had one in any assay.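 Results are percent growth after 48 hours of single-concentration exposure. 100 means growth as in untreated cells, lower positive values show inhibition; negative values down to -100 show cell death.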 Unmarked numbers belong to inactive results. Activity calls are given as the source filed them. The calls were made as follows: active = growth percent below 10; inactive = the rest.

Among the test systems are SR leukemia; RPMI-8226 leukemia; OVCAR-8 ovarian; OVCAR-5 ovarian; SK-OV-3 ovarian; IGROV1 ovarian; OVCAR-3 ovarian; HS 578T breast; NCI/ADR-RES ovarian.
What all share (assay): NCI-60 one-dose screen, 48 h (100 = growth as untreated, 0 = no growth, -100 = all killed)
What all share (conditions): 10 µM unless noted

As for `COc1cc(F)c(/C=C/c2cc(/C=C/c3cc(OC)c(OC)cc3F)on2)cc1OC`, the growth with SR leukemia was 46.9%; with RPMI-8226 leukemia it was 68.2%; with OVCAR-8 ovarian, 87.1%; with OVCAR-5 ovarian, 97.6%; with SK-OV-3 ovarian, 105%; with IGROV1 ovarian, 79.5%. Also, the growth was 36.1% with OVCAR-3 ovarian, 89.2% in the assay with HS 578T breast and 89.3% in the assay with NCI/ADR-RES ovarian.

In the case of `CCc1c2c(nc3ccc(OCc4ccc(B(O)O)cc4)cc13)-c1cc3c(c(=O)n1C2)COC(=O)[C@]3(O)CC`, the growth was -2.77% (active) in the assay with SR leukemia; 6.35% (active) with RPMI-8226 leukemia; 6.94% (active) in the assay with OVCAR-8 ovarian; 11.5% in the assay with OVCAR-5 ovarian; -4.91% (active) in the assay on SK-OV-3 ovarian; 17.6% with IGROV1 ovarian. The values for the growth in the assay on OVCAR-3 ovarian, in the assay with HS 578T breast and in the assay on NCI/ADR-RES ovarian were 6.75% (active), 36.7% and -0.104% (active), respectively.

In the case of `Cc1nnc2c(Cc3ccccc3)nc3ccccc3n12`, the growth is 94.6% in the assay on SR leukemia; 93.2% in the assay on RPMI-8226 leukemia; 104% in the assay on OVCAR-8 ovarian; 90.7% in the assay on OVCAR-5 ovarian; 99.1% in the assay on SK-OV-3 ovarian; 121% with IGROV1 ovarian. The growth is 94% in the assay on OVCAR-3 ovarian, 104% in the assay on HS 578T breast and 87.4% in the assay on NCI/ADR-RES ovarian.

For `COc1ccc(-c2nc([C@@H](C)Sc3nc(N)cc(N)n3)c(C)s2)cc1OCCN1CCOCC1`, the growth with SR leukemia was 97.5%; with RPMI-8226 leukemia it was 70.3%; in the assay on OVCAR-8 ovarian it was 95.8%; in the assay with OVCAR-5 ovarian, 121%; in the assay with SK-OV-3 ovarian it was 131%; with IGROV1 ovarian, 123%. Further, the growth in the assay on OVCAR-3 ovarian is 102%; in the assay with HS 578T breast, 94.2%; in the assay on NCI/ADR-RES ovarian, 101%.

As to `CCOC(=O)CCN(CC(C)C)C(=S)Nc1ccccc1`, the growth in the assay with SR leukemia is 97.1%; in the assay on RPMI-8226 leukemia, 115%; in the assay on OVCAR-8 ovarian, 102%; with OVCAR-5 ovarian, 100%; in the assay with SK-OV-3 ovarian it was 130%; with IGROV1 ovarian, 102%. Further, the growth was 124% in the assay on OVCAR-3 ovarian, 117% with HS 578T breast and 105% in the assay on NCI/ADR-RES ovarian.

Turning to `CC(=O)Nc1ccc(-c2ccc3c(c2)NC(=O)/C3=C\c2ccc[nH]2)cc1`, the growth in the assay on SR leukemia is 36.5%; with RPMI-8226 leukemia it was 94.4%; with OVCAR-8 ovarian, 99.8%; in the assay with OVCAR-5 ovarian, 73%; in the assay on SK-OV-3 ovarian, 121%; in the assay with IGROV1 ovarian, 96.6%. In addition, the growth was 104% in the assay on OVCAR-3 ovarian, 110% with HS 578T breast and 96.7% with NCI/ADR-RES ovarian.

For `O=C(/C(=C\c1ccc([N+](=O)[O-])cc1)S(=O)Cc1ccc(Cl)cc1)c1ccc(Cl)cc1` (stereo unspecified), the growth was 15% with SR leukemia; 1.3% (active) in the assay on RPMI-8226 leukemia; 73.6% with OVCAR-8 ovarian; 73.6% with OVCAR-5 ovarian; 105% in the assay on SK-OV-3 ovarian; 62.7% in the assay with IGROV1 ovarian. The growth in the assay with OVCAR-3 ovarian is 73.7%; in the assay on HS 578T breast it was 85.1%; in the assay with NCI/ADR-RES ovarian, 71.7%.

In the case of `Fc1ccc2c(-c3cncn3CCc3ccccc3)c[nH]c2c1`, the growth was 96.3% in the assay with SR leukemia; 72.7% with RPMI-8226 leukemia; 97.7% in the assay with OVCAR-8 ovarian; 92.9% in the assay on OVCAR-5 ovarian; 97.6% in the assay with SK-OV-3 ovarian; 77.4% in the assay on IGROV1 ovarian. Besides, the growth in the assay on OVCAR-3 ovarian was 85.7%; in the assay with HS 578T breast, 67.3%; with NCI/ADR-RES ovarian it was 95.1%.

Regarding `CC(=O)OC[C@]12CC[C@@H](C(=O)CBr)[C@@H]1[C@H]1CC[C@@H]3[C@@]4(C)CC[C@H](OC(C)=O)C(C)(C)[C@@H]4CC[C@@]3(C)[C@]1(C)CC2`, the growth with SR leukemia is 4.82% (active); in the assay with RPMI-8226 leukemia, 91.4%; in the assay with OVCAR-8 ovarian, 81.9%; with OVCAR-5 ovarian, 102%; in the assay on SK-OV-3 ovarian it was 90%; with IGROV1 ovarian, -1.69% (active). For the same compound, the growth in the assay on OVCAR-3 ovarian was 101%; in the assay with HS 578T breast, 101%; in the assay on NCI/ADR-RES ovarian it was 110%.

`CC1(C)NCCC[C@]2(C)[C@H]3CC(=O)[C@H]4[C@@H]5C[C@](C)(CO)CC[C@]5(C)CC[C@@]4(C)[C@]3(C)CC[C@@H]12`: the growth with SR leukemia is 82%; with RPMI-8226 leukemia it was 95%; in the assay on OVCAR-8 ovarian it was 114%; in the assay on OVCAR-5 ovarian, 98.3%; in the assay on SK-OV-3 ovarian it was 110%; with IGROV1 ovarian, 98.1%. The growth with OVCAR-3 ovarian is 89.8%; with HS 578T breast, 99.4%; in the assay on NCI/ADR-RES ovarian it was 105%.

With `COc1cc(/C(C)=C(\c2ccc(Cl)cc2)c2ccc(OCCN(C)C)cc2)ccc1F`, the growth in the assay on SR leukemia was 0.487% (active); in the assay with RPMI-8226 leukemia, 12.2%; in the assay with OVCAR-8 ovarian, 73.9%; in the assay with OVCAR-5 ovarian, 75.3%; with SK-OV-3 ovarian, 111%; with IGROV1 ovarian it was 35.3%. In addition, the growth with OVCAR-3 ovarian is 59.4%; with HS 578T breast it was 71.7%; with NCI/ADR-RES ovarian, 69.4%.

In the case of `CC(C)N1C(=O)/C(=C2\SC(=S)N(C(C)C)C2=O)SC1=S`, the growth in the assay on SR leukemia is 109%; in the assay on RPMI-8226 leukemia it was 92.9%; in the assay on OVCAR-8 ovarian, 96.5%; with OVCAR-5 ovarian, 88%; with SK-OV-3 ovarian, 113%; with IGROV1 ovarian, 94.4%. Besides, the growth was 98.4% with OVCAR-3 ovarian, 91.4% in the assay on HS 578T breast and 95.7% in the assay on NCI/ADR-RES ovarian.

Take `Oc1ccc(OCCOc2ccc(O)cc2)cc1`: the growth is 45.7% with SR leukemia; 66.9% in the assay on RPMI-8226 leukemia; 42.4% in the assay with OVCAR-8 ovarian; 69.4% in the assay on OVCAR-5 ovarian; 95.1% with SK-OV-3 ovarian; 71.4% in the assay on IGROV1 ovarian. Further, the growth in the assay with OVCAR-3 ovarian was 70.2%; with HS 578T breast, 109%; in the assay on NCI/ADR-RES ovarian, 24.3%.

Take `CCOC(=O)c1cc(C(=O)c2ccc(Br)cc2)n2ccc(/C=C/c3cc[n+](CC(=O)c4ccc(OC)cc4)cc3)cc12`: the growth in the assay with SR leukemia was -2.64% (active); in the assay on RPMI-8226 leukemia, 45.7%; in the assay with OVCAR-8 ovarian, 59.9%; in the assay on OVCAR-5 ovarian, 102%; with SK-OV-3 ovarian, 114%; in the assay on IGROV1 ovarian it was 86%. Further, the growth is 102% in the assay with OVCAR-3 ovarian, 129% in the assay on HS 578T breast and 87.5% in the assay with NCI/ADR-RES ovarian.
